Results on four compounds are retold here after PubChem BioAssay (EPA / NIEHS).

Activity calls are given as the source filed them. How the source made its calls: active means hit-call score of the fitted dose curve at least 0.9, where 1 is the maximum; inactive means score below 0.9.

Assay [1] in a line: APR_HepG2_NuclearSize_72hr: Apredica 72-hour HepG2 Assay for Nuclear Size (AID 2282925). As to conditions: high-content imaging, actives raise or lower the signal. Summed up: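 Nuclear size was read by high-content imaging of Hoechst 33342 stain after formaldehyde fixation. Compounds ran 72 h on HepG2 at 0.39 to 200 uM, with final DMSO 0.5% v/v. Curves fitted both directions relative to DMSO control.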

Assay [2] can be described thus: ATG_CRE_CIS: Attagene CIS-FACTORIAL HepG2 Assay for human cAMP Responsive Element (CRE) binding protein 3 (AID 2282926). Conditions: HepG2 CRE cis-reporter, Attagene multiplexed mRNA; actives raise or lower the signal. A digest of the protocol: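 Liver-derived HepG2, transfected with a CRE-containing reporter panel, exposed 24 h; transcript levels sized and quantified by capillary electrophoresis of labelled amplicons; signal changes either way referenced to vehicle.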

The target in assay [3] is CCAAT/enhancer-binding protein beta (Homo sapiens) (UniProt P17676). Briefly: ATG_C_EBP_CIS: Attagene CIS-FACTORIAL HepG2 Assay for human CCAAT/Enhancer Binding Protein (C/EBP) beta (AID 2282927). As to conditions: HepG2 Attagene cis-factorial transcription factor reporter; actives raise or lower the signal. A digest of the protocol: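 Endogenous C/EBPb-driven reporter transcripts measured in transfected human HepG2 cells at 24 h via RT-PCR and capillary electrophoresis of labelled fragments. Activity fitted in both directions relative to DMSO baseline.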

A short description of assay [4]: ATG_CMV_CIS: Attagene CIS-FACTORIAL HepG2 Assay for human CMV (Internal Marker) (AID 2282928).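 Further: endpoint acts as a background internal control marker rather than a target.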 Conditions: HepG2 CMV promoter reporter, transcription factor profiling; actives raise or lower the signal. Summed up: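 24 h chemical treatment, HepG2 with transient multi-reporter transfection; RNA → oligo(dT) RT → PCR → 6-FAM extension → HpaI digest → CE fluorescence. Bidirectional fit, DMSO negative control.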

The nature of assay [5]: ATG_DR4_LXR_CIS: Attagene CIS-FACTORIAL HepG2 Assay for human Liver X Receptor (LXR), DR4 submotif (AID 2282929). As to conditions: HepG2 Attagene DR4 cis-reporter, mRNA transcription; actives raise or lower the signal. A digest of the protocol: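 HepG2 cells were transiently transfected with multiple cis-regulated reporter units and dosed for 24 hours. The DR4 reporter mRNA was quantified by RT-PCR, 6-FAM labelling and capillary electrophoresis. Bidirectional fits used DMSO as baseline.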

Assay [6] has as its target Aryl hydrocarbon receptor (Homo sapiens) (UniProt P35869). Nature of the assay: ATG_Ahr_CIS: Attagene CIS-FACTORIAL HepG2 Assay for human Aryl Hydrocarbon Receptor (Ahr) (AID 2282930). Conditions: HepG2 AhR cis-factorial reporter transcription; actives raise or lower the signal. Summed up: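 Reporter mRNA levels, quantified by RT-PCR and fluorescent capillary electrophoresis, reflect endogenous AhR transcriptional activity in HepG2 cells carrying transfected cis-promoter reporter constructs. Readout at 24 h post-dose; gain or loss fitted against DMSO baseline.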

Assay [7] is described as follows: ATG_AP_1_CIS: Attagene CIS-FACTORIAL HepG2 Assay for human Activator Protein 1 (AP-1) (AID 2282931). Conditions: HepG2 Attagene cis-factorial AP-1 reporter mRNA; actives raise or lower the signal. Summed up: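 HepG2 cells transiently transfected with cis-element-driven reporter transcription units, dosed for 24 hours. Reporter mRNA measured by RT-PCR, 6-FAM labelling, HpaI digestion and capillary electrophoresis. Bidirectional fitting against DMSO baseline.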

The nature of assay [8]: ATG_AP_2_CIS: Attagene CIS-FACTORIAL HepG2 Assay for human Activator Protein 2 (AP-2) (AID 2282932). As to conditions: HepG2 AP-2 cis-reporter, Attagene transcription factor profiling; actives raise or lower the signal. A digest of the protocol:
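Endogenous transcription factor activity is reported through transfected multiplex reporter constructs in HepG2, after 24 h of compound exposure. Transcripts were quantified by RT-PCR and capillary electrophoresis of fluorescent fragments. Bidirectional fit against DMSO.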

Assay [9] is described as follows: ATG_BRE_CIS: Attagene CIS-FACTORIAL HepG2 Assay for human Bone Morphogenetic Protein (BMP) Response Element (BRE) (AID 2282933). Conditions: HepG2 BMP response element reporter, Attagene transcription factor profiling; actives raise or lower the signal. Summed up:
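Endogenous transcription factor activity at a BMP response element was monitored in transfected HepG2 cells 24 h after dosing. Fluorescent RT-PCR products were resolved by capillary electrophoresis, and activity was fitted in both directions versus DMSO.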

In assay [10] the target is Retinoic acid receptor alpha (Homo sapiens) (UniProt P10276). Nature of the assay: ATG_DR5_RAR_CIS: Attagene CIS-FACTORIAL HepG2 Assay for human Retinoic Acid Receptor Alpha (RARE), DR5 submotif (AID 2282934). Conditions: HepG2 Attagene cis-factorial RARE DR5 reporter, mRNA; actives raise or lower the signal. A digest of the protocol:
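Reporter transcripts from a DR5-regulated unit, measured via RT-PCR plus capillary electrophoresis, reflect endogenous RAR activity in transiently transfected human HepG2 liver cells. Exposure lasted 24 h; gain or loss of signal scored against DMSO.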

Assay [11] addresses Transcription factor E2F1 (Homo sapiens) (UniProt Q01094). Briefly: ATG_E2F_CIS: Attagene CIS-FACTORIAL HepG2 Assay for human E2F Transcription Factor 1 (AID 2282935). Conditions: HepG2 Attagene cis-reporter, E2F reporter RNA transcripts; actives raise or lower the signal. Summed up:
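Gain or loss of reporter transcript, fitted against DMSO, reflects E2F1-driven transcription. Transiently transfected HepG2 dosed 24 h before RNA isolation. Quantified by fluorescent RT-PCR products separated by capillary electrophoresis.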

Assay [12] can be described thus: ATG_E_Box_CIS: Attagene CIS-FACTORIAL HepG2 Assay for human Enhancer Box (E-box) (AID 2282936). As to conditions: HepG2 E-box cis-reporter transcription, actives raise or lower the signal. A digest of the protocol: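 E-box-driven reporter transcripts measured in transiently transfected HepG2 after 24 h exposure: RNA reverse-transcribed, PCR-amplified, fluorescently labelled, digested and resolved by capillary electrophoresis. Gain or loss relative to DMSO.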

Assay [13] is described as follows: ATG_M_61_CIS: Attagene CIS-FACTORIAL HepG2 Assay for M61 Transcription Factor (Internal Marker) (AID 2282937). Conditions: HepG2 Attagene CIS-FACTORIAL M61 internal marker reporter; actives raise or lower the signal. Summed up:
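HepG2 cells transiently transfected with multiplexed cis-promoter reporter units reporting endogenous transcription factor activity, measured 24 h after dosing. Reporter mRNA quantified by RT-PCR and capillary electrophoresis; bidirectional fit against DMSO baseline.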

The nature of assay [14]: ATG_EGR_CIS: Attagene CIS-FACTORIAL HepG2 Assay for human Early Growth Response 1 (EGR1) (AID 2282938). Conditions: HepG2 Attagene CIS-FACTORIAL EGR reporter mRNA; actives raise or lower the signal. Summed up: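 HepG2 cells transiently transfected with cis-element-driven multiplexed reporter units, dosed for 24 h. EGR1-element reporter mRNA quantified by RT-PCR, 6-FAM labelling, HpaI digestion and capillary electrophoresis; bidirectional fit versus DMSO.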

A short description of assay [15]: ATG_M_19_CIS: Attagene CIS-FACTORIAL HepG2 Assay for M19 Transcription Factor (Internal Marker) (AID 2282939). As to conditions: HepG2 Attagene CIS-FACTORIAL M19 internal marker reporter; actives raise or lower the signal. Summed up:
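Background-control endpoint from a multiplexed HepG2 reporter panel. Cells carrying cis-regulated reporter constructs are treated 24 h, then reporter transcripts are amplified, fluorescently labelled and sized by capillary electrophoresis. DMSO defines baseline.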

A short description of assay [16]: ATG_ERE_CIS: Attagene CIS-FACTORIAL HepG2 Assay for Estrogen Response Element (ERE) (AID 2282940). Conditions: HepG2 ERE cis-reporter, Attagene RNA transcript; actives raise or lower the signal. A digest of the protocol: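 Cells used were human hepatoma HepG2, transfected with multiple reporter transcription units under cis-regulatory promoters. Reporter mRNA, read 24 h post-dosing via fluorescent RT-PCR products on capillary electrophoresis, was fitted bidirectionally relative to DMSO.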

The nature of assay [17]: ATG_Ets_CIS: Attagene CIS-FACTORIAL HepG2 Assay for human Erythroblast Transformation Specific (ETS) (AID 2282941). As to conditions: HepG2 ETS cis-reporter transcription, actives raise or lower the signal. A digest of the protocol:
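Cis-regulated reporter mRNA induction in HepG2 (transient transfection), 24 h exposure, RT-PCR plus capillary electrophoresis detection; DMSO serves as negative control and baseline.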

For assay [18], the target named is Hepatocyte nuclear factor 3-beta (Homo sapiens) (UniProt Q9Y261). Briefly: ATG_FoxA2_CIS: Attagene CIS-FACTORIAL HepG2 Assay for human Forkhead box A2 (FOXA2) (AID 2282942). As to conditions: HepG2 cis-reporter transcription factor activity, 24 h; actives raise or lower the signal. A digest of the protocol: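 HepG2 transiently transfected with a multiplexed cis-promoter reporter library read endogenous FOXA2 activity. After 24 h compound exposure, reporter mRNA was quantified by RT-PCR, HpaI digestion and capillary electrophoresis. Bidirectional fit against DMSO.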

A short description of assay [19]: ATG_FoxO_CIS: Attagene CIS-FACTORIAL HepG2 Assay for human Forkhead box O (FoxO) (AID 2282943). As to conditions: HepG2 Attagene cis-reporter, FoxO element, mRNA; actives raise or lower the signal. A digest of the protocol: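 Endogenous transcription factor activity read from multiplexed cis-promoter reporter transcripts in transiently transfected HepG2, 24 h after dosing. Reporter RNA measured via RT-PCR plus capillary electrophoresis of FAM-labeled products; gain or loss relative to DMSO.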

A short description of assay [20]: ATG_GATA_CIS: Attagene CIS-FACTORIAL HepG2 Assay for human GATA Binding Protein (AID 2282944). As to conditions: HepG2 GATA cis-element reporter, Attagene multiplex mRNA; actives raise or lower the signal. Summed up:
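Endogenous transcription factor activity was captured through cis-promoter-driven reporters in transfected HepG2 cells. After 24 h exposure, reporter transcripts were quantified by RT-PCR with fluorescent capillary electrophoresis, and responses fitted both directions against DMSO.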

Chain of CCAAT/enhancer-binding protein beta (Homo sapiens) (P17676 whole entry, looked up, the tested form may be a part): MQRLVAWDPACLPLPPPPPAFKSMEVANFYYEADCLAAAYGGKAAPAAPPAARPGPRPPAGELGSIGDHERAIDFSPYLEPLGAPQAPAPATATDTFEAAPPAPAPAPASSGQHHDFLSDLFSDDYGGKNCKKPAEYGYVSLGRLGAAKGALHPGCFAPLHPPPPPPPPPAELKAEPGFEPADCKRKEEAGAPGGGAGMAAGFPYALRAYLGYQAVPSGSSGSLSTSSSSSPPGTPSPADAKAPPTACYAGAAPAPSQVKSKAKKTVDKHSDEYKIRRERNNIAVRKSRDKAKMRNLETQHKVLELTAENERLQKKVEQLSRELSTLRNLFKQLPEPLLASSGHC
Chain of Hepatocyte nuclear factor 3-beta (Homo sapiens) (Q9Y261 whole entry, looked up): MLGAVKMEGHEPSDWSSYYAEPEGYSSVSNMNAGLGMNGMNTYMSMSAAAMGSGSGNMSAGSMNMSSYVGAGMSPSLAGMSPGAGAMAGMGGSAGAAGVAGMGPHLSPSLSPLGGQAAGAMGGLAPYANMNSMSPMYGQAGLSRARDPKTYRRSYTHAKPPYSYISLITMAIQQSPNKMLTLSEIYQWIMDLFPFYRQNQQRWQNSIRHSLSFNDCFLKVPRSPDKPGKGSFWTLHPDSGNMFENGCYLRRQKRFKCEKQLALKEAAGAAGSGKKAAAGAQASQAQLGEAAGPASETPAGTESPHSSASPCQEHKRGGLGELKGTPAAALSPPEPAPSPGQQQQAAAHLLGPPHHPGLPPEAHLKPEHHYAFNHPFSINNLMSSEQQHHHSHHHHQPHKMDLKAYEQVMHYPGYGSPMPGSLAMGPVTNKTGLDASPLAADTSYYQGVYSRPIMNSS
Chain of Aryl hydrocarbon receptor (Homo sapiens) (P35869 whole entry, looked up): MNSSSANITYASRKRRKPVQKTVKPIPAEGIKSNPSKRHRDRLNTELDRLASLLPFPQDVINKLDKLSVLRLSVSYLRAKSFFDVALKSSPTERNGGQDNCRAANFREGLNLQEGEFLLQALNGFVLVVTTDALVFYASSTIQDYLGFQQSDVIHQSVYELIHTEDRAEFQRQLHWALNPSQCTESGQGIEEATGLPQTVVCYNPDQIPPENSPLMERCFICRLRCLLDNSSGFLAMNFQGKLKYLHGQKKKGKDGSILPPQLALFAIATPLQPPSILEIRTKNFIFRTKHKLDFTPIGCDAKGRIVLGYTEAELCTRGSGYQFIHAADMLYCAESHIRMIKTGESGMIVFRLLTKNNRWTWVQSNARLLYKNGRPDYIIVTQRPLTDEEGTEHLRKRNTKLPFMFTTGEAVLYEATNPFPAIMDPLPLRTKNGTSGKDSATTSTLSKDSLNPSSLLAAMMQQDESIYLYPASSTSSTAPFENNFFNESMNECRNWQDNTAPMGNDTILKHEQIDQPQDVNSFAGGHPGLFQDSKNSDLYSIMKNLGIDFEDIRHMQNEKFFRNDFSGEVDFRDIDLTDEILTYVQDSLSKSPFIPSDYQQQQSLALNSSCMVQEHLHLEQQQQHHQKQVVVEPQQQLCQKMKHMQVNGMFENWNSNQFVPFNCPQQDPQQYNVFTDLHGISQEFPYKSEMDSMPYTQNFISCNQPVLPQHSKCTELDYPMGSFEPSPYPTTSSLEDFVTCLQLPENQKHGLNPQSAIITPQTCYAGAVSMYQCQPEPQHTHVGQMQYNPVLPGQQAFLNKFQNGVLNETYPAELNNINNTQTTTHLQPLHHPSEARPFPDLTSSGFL
Chain of Transcription factor E2F1 (Homo sapiens) (Q01094 whole entry, looked up): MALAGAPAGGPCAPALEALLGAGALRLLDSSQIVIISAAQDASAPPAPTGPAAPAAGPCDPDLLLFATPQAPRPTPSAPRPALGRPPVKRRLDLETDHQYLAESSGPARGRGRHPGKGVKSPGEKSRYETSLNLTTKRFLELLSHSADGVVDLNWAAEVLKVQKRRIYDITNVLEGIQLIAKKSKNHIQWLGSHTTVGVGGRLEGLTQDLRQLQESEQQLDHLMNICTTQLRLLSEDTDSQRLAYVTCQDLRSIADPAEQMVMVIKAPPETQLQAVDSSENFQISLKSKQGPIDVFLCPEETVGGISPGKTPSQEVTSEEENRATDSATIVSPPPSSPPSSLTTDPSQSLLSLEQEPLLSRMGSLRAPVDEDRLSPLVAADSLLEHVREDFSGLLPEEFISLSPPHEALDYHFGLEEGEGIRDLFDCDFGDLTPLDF
Chain of Retinoic acid receptor alpha (Homo sapiens) (P10276 whole entry, looked up): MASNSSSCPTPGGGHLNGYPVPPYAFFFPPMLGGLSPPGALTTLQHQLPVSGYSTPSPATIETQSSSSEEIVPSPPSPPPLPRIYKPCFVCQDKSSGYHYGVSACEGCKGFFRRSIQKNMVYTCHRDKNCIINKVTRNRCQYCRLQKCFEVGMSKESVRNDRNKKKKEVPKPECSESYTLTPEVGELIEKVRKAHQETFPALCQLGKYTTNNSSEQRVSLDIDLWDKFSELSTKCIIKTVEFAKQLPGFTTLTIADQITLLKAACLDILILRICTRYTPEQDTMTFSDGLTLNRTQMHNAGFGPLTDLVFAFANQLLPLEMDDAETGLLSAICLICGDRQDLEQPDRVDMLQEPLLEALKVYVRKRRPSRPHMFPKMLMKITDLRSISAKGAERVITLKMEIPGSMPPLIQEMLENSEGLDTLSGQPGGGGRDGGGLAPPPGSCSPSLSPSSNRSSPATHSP

Consider `CCCCCCOCCO`, for which the call in assay [1], in [2], in [3], in assay [4], in assay [5] and in assay [6] was inactive. Besides, the call in [7], in [8], in [9], in [10], in [11] and in [12] was inactive. Moreover, the call in [13], in assay [14], in assay [15], in assay [16], in [17] and in assay [18] was inactive. Also, the outcome in assay [19] and in assay [20] was inactive.

The AC50 is the concentration at which the activity in the assay is half-maximal. Regarding `Cc1oc(-c2ccccc2)nc1CCOc1cccc2c1ccn2CCC(=O)O`, the call in [1], in assay [2], in assay [3], in assay [6], in assay [7] and in [8] was inactive. The compound was called inactive in assay [9], in [11], in assay [12], in assay [13], in [14] and in assay [15]. For the same compound, the call in assay [17], in assay [19] and in assay [20] was inactive. Besides, the AC50 in assay [4] is 19.8 µM (active); in assay [5], 19.8 µM (active); in assay [16], 0.066 µM (active); in assay [18], 1.86 µM (active).

Regarding `Cc1cccc(Nc2cc(Cl)nc(SCC(=O)O)n2)c1C`, the compound was called inactive in [1], in [2], in assay [3], in [4], in [5] and in [6]. Further, the result in assay [7], in assay [8], in assay [9], in [10], in assay [11] and in assay [12] was inactive. Also, the call in assay [13], in assay [14], in assay [15], in [16], in assay [17] and in assay [18] was inactive. Moreover, the call in assay [19] and in assay [20] was inactive.

Consider `CCCCCCCCCCCCCCCCCC(=O)O`, for which the compound was classed as inactive in assay [1], in assay [2], in assay [3], in assay [4], in assay [5] and in assay [6]. Besides, the result in assay [7], in assay [8], in assay [9], in assay [10], in assay [11] and in [12] was inactive. The result in assay [13], in assay [14], in assay [15], in [17], in assay [18] and in [19] was inactive. Moreover, in [20], the compound was called inactive. Also, in assay [16], the AC50 is 2.75 µM (active).
